Laboratory results reported in ChEMBL document CHEMBL3988442, “University of Dundee, Small-Polar-MMV Screening Library” (2021).
The campaign covered roughly 48,000 compounds. About 13,000 (27%) showed an effect of 50% or more. Some of the results follow.

These molecules were tested on Wolbachia pipientis (assay: Anti-Wolbachia Cell-Based Screen). Settings: 5 µM.
Type: functional
Set-up: scale not given: in the data most compounds retested in dose-response had high values

Compound | Percent Effect
NC(=O)NC(=O)CCN1CCN(CC2CC2)c2ccccc21 | -1.129%
N#Cc1nccnc1N1CCC(CSc2ccccc2)C1 (centres undefined) | -2.144%
CCc1cccc2cc(CNCCOC)c(=O)[nH]c12 | 77.28%
COc1cccc(CN2CCC3(CC2)CCN(c2ncc(C)cn2)C3)c1.O=C(O)C(F)(F)F | -9.924%
CCc1c(C)nc2ccccc2c1N1CCC(NC(C)=O)CC1 | 12.09%
Cc1ccc(CN2CCc3[nH]nc(C(=O)N(C)C)c3C2)o1.O=C(O)C(F)(F)F | 3.694%
CN(CCN1CCCCCC1)c1nccc(N2CCC(O)C2)n1 (centres undefined) | 17.45%
COc1ccc(C(NC(=O)c2cccc[n+]2[O-])C2CC2)cc1 (centres undefined) | 3.052%
CCC(C)[C@H](NC(=O)c1cc(Br)ccc1-n1cnnn1)C(=O)OC (some centres undefined) | 6.622%
Cn1c(=O)c2cc(C(=O)NCc3ccccn3)ccc2n(C)c1=O | 80.97%
CCc1nc(NC(=O)NCCc2cccc(C)n2)nn1C | -4.482%
Cc1nc(CN(C)C2CCCN(c3cccnn3)C2)nc2ccccc12 (centres undefined) | 87.46%
COc1ccc(-n2ncc3c2NC(=O)CSC3C(C)C)cc1 (centres undefined) | 81.05%
Cc1cnc2n(c1=O)C(CC(=O)NCc1ccc(Cl)cc1)CS2 (centres undefined) | 120.8%
O=C(O)C(F)(F)F.O=C(c1ccccc1)N1CCC2(CCCN2c2ncccn2)CC1 | 93.81%
CC(C)(C)c1c[nH]c([C@@H]2COCCN2C2CCNCC2)n1 | -5.137%
CCn1ncc2c1C(COC)N(C(=O)c1cccs1)CC2.O=C(O)C(F)(F)F (centres undefined) | 114.8%
CCC(C)c1noc(C2CCN(C(=O)c3cccs3)CC2)n1 (centres undefined) | -5.715%
Cn1cc(C(C)(O)CNc2ccccn2)cn1 (centres undefined) | -0.1049%
CC(Cn1ccnc1)NC(=O)NCCc1ccccn1 (centres undefined) | -12.71%
Cc1cc(N2CCC3(CCC(=O)N(CCCO)C3)CC2)nc(N(C)C)n1 | 15.64%
CCS(=O)(=O)N1Cc2ncn(CC3CC3)c2C(COCC2CC2)C1.O=C(O)C(F)(F)F (centres undefined) | 98%

Compound | Percent Effect
CCCS(=O)(=O)N[C@H]1CN(c2ncccc2C(N)=O)C[C@@H]1C(C)C | -5.813%
CCn1cc(C(=O)NCc2csc(Br)c2)cn1 | -5.042%
Cc1occc1C(=O)N1CCCN(Cc2ncc(Cl)n2C)CC1 | 3.419%
COc1ccc(CNCC2CC2)cc1F | 0.5807%
Nc1ncnc2nc(C3CCN(C(=O)Cc4ccccc4)C3)ccc12 (centres undefined) | 78.69%
Cc1cc(F)ccc1N1CCCC(NC(=O)CCCn2ccnc2)C1 (centres undefined) | 114.8%
COc1cc(C)c(C)cc1S(=O)(=O)NCC(O)c1cccn1C (centres undefined) | -4.325%
COc1ncccc1C(=O)N1CCCC1c1c(C)n[nH]c1C (centres undefined) | -9.272%
CC1CCCN(Cc2c(C3CCOCC3)[nH]c3ncccc23)C1 (centres undefined) | -13.09%
Cn1cc(N2CCN(c3ccc(C#N)c(Cl)c3)CC2=O)cn1 | -30.5%
COc1ccccc1CC(=O)NS(=O)(=O)c1cncc(Br)c1 | 1.416%
Cc1cc(C(=O)N2CCC(N3CCNC3=O)CC2)nn1C(C)(C)C | -1.395%
NC(=O)C(NC(=O)CCc1ccc(Cl)s1)c1ccccc1 (centres undefined) | 7.544%
O=C(Cc1ccc(Br)cc1)N1CC(S(=O)(=O)C2CCCCC2)C1 | -12.58%
O=C(Cn1cc(Cl)cn1)Nc1ccc2c(c1)OCO2 | 1.967%
COc1ccccc1C1CCN(C(=O)c2ncccc2OC(C)C)C1 (centres undefined) | 1.547%
CC(C)Cc1nc(CCn2ccc(=O)[nH]c2=O)n(-c2ccccn2)n1 | 0.8317%
Cc1nc(C(=O)N2CCN(S(C)(=O)=O)[C@@H]3CS(=O)(=O)C[C@@H]32)cs1 | -1.846%
O=C(C1CC2(CCNCC2)CN1)N1CCN(c2cccc(Cl)c2Cl)CC1 (centres undefined) | 3.67%
N[C@@H]1CC[C@@H](NC(=O)c2ccccc2OC(F)(F)C(F)F)C1 | 3.993%
Oc1nc(-c2cnccn2)nc2c1CCN(Cc1ccccn1)C2 | 89.8%
CCS(=O)(=O)c1ncc(CN(C)Cc2ccc(C)o2)n1CCOC | -4.34%

Compound | Percent Effect
CSc1ncccc1C(=O)N1C[C@H]2CC[C@@H]1CN(c1ncccn1)C2 | -10.71%
Cc1ccc(F)c(NC(=O)CCC(=O)N(C)Cc2nc(C)c[nH]2)c1 | -39.22%
O=C1COc2ccc(S(=O)(=O)NC3CC3)c3c2N1CCC3 | -10.68%
O=C(O)C(F)(F)F.O=C1N(Cc2ccncc2)CCC12CCCN(c1ncc(F)cn1)C2 (centres undefined) | 97.96%
CN(C)S(=O)(=O)N1CCC(C)(c2ncc(C(N)=O)s2)CC1 | 173.8%
CNc1ncc(CN(C)Cc2cc(O)c3cccc(Cl)c3n2)cn1 | -16.65%
COc1ccc(NC(=O)N(C)Cc2ccco2)cn1 | 3.036%
Cc1ccccc1CN1CCC(CNc2ncnc3c2CCNCC3)C1 (centres undefined) | 119.4%
O=C(NCCN1C(=O)CCC1=O)c1nc2ccccc2c(=O)[nH]1 | 1.599%
CCOCC1c2c(ncn2C(C)C)CCN1C(C)C.O=C(O)C(F)(F)F.O=C(O)C(F)(F)F (centres undefined) | 0.9894%
CC(=O)N1CCN(C2CCCCc3ccccc32)CC1 (centres undefined) | -7.249%
Cn1cc(C(=O)N2CCCN(c3cccnn3)CC2)c2ccccc21 | -6.467%
CC(C)(C)OC(=O)N1CCC[C@H](NCC2CCOCC2)C1 | -10.59%
Cn1cnnc1C1CCCN(C(=O)c2cc(Cl)cc(Cl)c2)C1 (centres undefined) | 113.5%
CCOC1CC2(CCN(Cc3nccn3C)CC2)C1.O=C(O)C(F)(F)F | 2.92%
O=C1NCCN(C(=O)c2cn3ccsc3n2)C1c1cccc(F)c1 (centres undefined) | -4.51%
O=C(O)C1(Cc2cc(-c3ccc(F)cc3F)no2)CCOCC1 | -11.85%
Cc1ncsc1CNC(=O)N1CCN(Cc2ccccc2)C[C@H]1C | 1.865%
CC(C)N1CCCc2sc(C(=O)NC3CC3)nc21 | -0.2474%
Cc1ccccc1CN(Cc1ccccn1)C(=O)CNS(C)(=O)=O | -13.04%
